# Measurements as given in the supplement of paper PMC9446081.
# ± gives the standard deviation of the averaged measurements.
# Legend:
# Assay in all cases: relative enzymatic activity vs untreated control (fraction); higher = less inhibition
# Conditions in all cases: 100 µM; incubation time: 2 h at 37 C
# DNA gyrase = test system: DNA gyrase
# Description: (§1)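 In vitro enzymatic inhibition assays (ProFoldin kits) for 12 purified essential E. coli enzymes or complexes, each treated with 218 active antibacterial compounds at 100 µM for 2 h at 37°C. Read-outs were fluorescence or absorbance (phosphate detection, dye binding), converted to activity via standard curves and expressed relative to untreated DMSO controls.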
# DNA helicase = DNA helicase (UniProt P0ACB1)
# Description: as §1
# DNA ligase = DNA ligase (UniProt B1XA82)
# Description: as §1
# DNA polymerase = DNA polymerase (UniProt P10443)
# Description: as §1
# DNA primase = DNA primase (UniProt P0ABS7)
# Description: as §1
# GlmU = GlmU (UniProt A7ZTU1)
# Description: as §1
# Guanlyate kinase = Guanlyate kinase (UniProt Q0TBG1)
# Description: as §1
# MurA = MurA (UniProt Q3YX52)
# Description: as §1
# MurD = biological target: T1, MurD (UniProt P14900)
# T1 sequence (whole entry): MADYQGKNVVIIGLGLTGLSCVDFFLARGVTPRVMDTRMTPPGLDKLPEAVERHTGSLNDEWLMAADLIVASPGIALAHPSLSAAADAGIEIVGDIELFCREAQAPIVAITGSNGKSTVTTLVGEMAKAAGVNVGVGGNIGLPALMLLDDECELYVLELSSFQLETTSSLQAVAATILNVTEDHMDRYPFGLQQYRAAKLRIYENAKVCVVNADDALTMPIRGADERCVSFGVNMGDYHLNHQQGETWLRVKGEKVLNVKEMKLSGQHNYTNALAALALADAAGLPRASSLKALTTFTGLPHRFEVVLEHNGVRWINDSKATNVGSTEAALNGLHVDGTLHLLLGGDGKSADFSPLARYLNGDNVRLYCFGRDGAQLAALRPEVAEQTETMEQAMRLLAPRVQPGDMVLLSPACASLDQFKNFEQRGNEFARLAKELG
# Description: as §1
# MurF = biological target: T2, MurF (UniProt P11880)
# T2 sequence (whole entry): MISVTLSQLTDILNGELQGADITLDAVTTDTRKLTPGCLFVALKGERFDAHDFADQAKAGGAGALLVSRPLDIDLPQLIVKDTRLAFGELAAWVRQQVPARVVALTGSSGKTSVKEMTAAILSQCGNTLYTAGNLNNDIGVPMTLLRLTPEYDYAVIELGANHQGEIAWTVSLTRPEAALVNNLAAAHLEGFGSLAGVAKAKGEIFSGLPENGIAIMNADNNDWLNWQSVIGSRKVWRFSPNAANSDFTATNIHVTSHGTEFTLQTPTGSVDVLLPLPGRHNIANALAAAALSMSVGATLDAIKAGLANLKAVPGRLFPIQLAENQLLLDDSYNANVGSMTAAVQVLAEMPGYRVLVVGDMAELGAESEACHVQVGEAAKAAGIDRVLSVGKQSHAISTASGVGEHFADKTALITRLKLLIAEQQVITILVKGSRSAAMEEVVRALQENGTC
# Description: as §1
# RNA polymerase = test system: RNA polymerase
# Description: as §1
# MurA, sequence (Q3YX52 whole entry): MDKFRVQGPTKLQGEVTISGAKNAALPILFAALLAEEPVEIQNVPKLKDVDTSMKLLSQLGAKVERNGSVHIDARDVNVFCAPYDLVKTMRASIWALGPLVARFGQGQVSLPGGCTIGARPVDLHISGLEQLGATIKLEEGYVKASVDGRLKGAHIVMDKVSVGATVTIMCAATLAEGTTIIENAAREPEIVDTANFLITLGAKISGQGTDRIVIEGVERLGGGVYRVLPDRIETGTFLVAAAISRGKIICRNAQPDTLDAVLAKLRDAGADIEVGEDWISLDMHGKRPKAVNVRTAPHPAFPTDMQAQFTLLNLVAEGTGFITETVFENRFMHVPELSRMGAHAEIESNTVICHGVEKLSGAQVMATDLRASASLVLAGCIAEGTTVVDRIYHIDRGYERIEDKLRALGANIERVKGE
# DNA primase, sequence (P0ABS7 whole entry): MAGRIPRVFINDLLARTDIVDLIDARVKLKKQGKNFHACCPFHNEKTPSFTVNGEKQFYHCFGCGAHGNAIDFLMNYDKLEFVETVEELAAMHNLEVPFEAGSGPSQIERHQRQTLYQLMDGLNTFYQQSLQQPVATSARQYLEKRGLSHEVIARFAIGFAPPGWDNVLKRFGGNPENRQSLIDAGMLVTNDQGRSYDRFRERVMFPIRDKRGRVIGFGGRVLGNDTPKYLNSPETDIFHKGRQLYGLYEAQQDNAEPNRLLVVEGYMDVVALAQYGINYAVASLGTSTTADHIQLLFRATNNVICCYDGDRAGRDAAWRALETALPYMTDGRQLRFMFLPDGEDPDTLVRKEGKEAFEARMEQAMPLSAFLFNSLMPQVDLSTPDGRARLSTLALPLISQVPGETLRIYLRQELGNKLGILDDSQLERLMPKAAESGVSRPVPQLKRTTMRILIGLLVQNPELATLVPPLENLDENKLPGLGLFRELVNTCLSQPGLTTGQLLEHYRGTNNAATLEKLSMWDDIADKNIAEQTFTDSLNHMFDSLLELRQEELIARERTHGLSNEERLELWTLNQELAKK
# Guanlyate kinase, sequence (Q0TBG1 whole entry): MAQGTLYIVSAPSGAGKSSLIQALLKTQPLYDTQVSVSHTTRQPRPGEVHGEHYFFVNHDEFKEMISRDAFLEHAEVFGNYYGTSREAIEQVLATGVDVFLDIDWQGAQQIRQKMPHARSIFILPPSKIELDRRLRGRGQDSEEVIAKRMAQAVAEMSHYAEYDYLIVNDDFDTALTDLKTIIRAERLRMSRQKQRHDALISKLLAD
# GlmU, sequence (A7ZTU1 whole entry, looked up): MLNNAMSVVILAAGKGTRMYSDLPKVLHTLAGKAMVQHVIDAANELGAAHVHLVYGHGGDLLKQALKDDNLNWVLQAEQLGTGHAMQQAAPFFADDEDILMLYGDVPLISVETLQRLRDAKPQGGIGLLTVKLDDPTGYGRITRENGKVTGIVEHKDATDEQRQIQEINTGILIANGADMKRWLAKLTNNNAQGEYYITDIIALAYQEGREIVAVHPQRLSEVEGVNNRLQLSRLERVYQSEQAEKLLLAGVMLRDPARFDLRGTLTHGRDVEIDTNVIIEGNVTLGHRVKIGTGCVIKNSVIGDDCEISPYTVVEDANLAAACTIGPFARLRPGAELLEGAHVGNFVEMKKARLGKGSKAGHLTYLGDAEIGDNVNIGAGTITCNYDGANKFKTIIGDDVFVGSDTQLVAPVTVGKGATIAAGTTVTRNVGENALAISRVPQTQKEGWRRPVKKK
# DNA ligase, sequence (B1XA82 whole entry): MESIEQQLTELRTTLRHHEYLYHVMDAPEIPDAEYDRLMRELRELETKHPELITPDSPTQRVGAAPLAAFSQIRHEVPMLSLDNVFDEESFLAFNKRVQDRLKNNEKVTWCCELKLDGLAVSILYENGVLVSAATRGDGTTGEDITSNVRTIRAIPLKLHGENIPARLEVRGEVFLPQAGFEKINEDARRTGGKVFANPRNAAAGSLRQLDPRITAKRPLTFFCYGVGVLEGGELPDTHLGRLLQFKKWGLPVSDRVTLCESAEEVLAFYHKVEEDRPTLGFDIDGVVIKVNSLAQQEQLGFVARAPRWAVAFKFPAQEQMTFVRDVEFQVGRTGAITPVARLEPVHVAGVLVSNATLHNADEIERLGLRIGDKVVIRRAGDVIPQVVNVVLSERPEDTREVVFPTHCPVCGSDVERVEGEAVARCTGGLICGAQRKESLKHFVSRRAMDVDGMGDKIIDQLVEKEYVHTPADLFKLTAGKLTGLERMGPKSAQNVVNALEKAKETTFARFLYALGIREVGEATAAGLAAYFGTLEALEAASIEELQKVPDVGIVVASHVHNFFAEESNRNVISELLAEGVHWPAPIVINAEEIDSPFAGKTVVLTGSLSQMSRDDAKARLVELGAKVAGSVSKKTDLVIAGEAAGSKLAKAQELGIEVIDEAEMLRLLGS
# DNA polymerase, sequence (P10443 whole entry): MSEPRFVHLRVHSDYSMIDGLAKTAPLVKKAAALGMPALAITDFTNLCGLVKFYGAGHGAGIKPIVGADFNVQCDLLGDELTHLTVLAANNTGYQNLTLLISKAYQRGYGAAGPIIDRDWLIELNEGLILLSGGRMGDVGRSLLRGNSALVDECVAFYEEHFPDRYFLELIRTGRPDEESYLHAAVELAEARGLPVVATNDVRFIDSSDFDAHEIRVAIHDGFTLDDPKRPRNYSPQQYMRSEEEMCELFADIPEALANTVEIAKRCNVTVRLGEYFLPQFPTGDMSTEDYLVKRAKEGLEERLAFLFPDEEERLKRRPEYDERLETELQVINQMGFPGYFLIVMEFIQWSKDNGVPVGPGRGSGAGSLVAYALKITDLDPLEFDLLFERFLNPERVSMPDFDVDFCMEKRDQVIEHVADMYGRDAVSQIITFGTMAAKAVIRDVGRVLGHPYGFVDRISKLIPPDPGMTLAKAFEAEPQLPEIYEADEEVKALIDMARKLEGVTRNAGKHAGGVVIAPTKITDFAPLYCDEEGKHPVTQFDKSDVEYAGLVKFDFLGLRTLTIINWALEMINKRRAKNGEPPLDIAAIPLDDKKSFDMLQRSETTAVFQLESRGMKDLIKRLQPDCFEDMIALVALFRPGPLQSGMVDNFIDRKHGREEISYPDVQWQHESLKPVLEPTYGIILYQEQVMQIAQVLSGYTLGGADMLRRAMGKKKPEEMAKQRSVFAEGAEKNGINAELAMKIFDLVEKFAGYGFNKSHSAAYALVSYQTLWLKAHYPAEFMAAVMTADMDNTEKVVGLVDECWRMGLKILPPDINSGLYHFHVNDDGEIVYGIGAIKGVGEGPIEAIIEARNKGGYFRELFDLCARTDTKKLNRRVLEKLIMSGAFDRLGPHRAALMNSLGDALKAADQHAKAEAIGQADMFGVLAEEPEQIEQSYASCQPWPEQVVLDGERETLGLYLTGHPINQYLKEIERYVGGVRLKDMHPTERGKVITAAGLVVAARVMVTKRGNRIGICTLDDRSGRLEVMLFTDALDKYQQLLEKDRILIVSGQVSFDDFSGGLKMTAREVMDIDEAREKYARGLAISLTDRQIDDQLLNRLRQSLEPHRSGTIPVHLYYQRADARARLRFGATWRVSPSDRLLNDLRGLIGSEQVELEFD
# DNA helicase, sequence (P0ACB1 whole entry): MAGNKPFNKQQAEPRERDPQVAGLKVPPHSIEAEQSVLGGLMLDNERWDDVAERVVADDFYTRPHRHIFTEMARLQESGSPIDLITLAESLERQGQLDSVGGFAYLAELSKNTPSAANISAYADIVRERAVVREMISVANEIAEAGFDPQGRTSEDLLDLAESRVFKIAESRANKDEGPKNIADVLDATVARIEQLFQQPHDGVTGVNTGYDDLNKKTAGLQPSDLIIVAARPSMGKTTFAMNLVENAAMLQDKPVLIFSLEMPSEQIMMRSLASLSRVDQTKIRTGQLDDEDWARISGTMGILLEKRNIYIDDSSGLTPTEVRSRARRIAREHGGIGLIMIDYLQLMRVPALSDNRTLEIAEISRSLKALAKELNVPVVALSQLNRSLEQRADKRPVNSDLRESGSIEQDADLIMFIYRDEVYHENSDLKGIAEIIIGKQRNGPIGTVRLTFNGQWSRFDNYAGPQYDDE
SMILES,relative enzymatic activity (DNA gyrase),relative enzymatic activity (DNA helicase),relative enzymatic activity (DNA ligase),relative enzymatic activity (DNA polymerase),relative enzymatic activity (DNA primase),relative enzymatic activity (GlmU),relative enzymatic activity (Guanlyate kinase),relative enzymatic activity (MurA),relative enzymatic activity (MurD),relative enzymatic activity (MurF),relative enzymatic activity (RNA polymerase)
CC(C)(O/N=C(\C(=O)N[C@@H]1C(=O)N2C(C(=O)O)=C(C[n+]3ccccc3)CS[C@H]12)c1csc(N)n1)C(=O)O,0.662 ± 0.56,0.577 ± 0.24,0.86 ± 0.088,1.1 ± 0.22,0.791 ± 0.01,1.01 ± 0.032,0.94 ± 0.075,0.0696 ± 0.019,0.613 ± 0.43,0.935 ± 0.24,0.829 ± 0.16
CN(C)CCC=C1c2ccccc2COc2ccc(CC(=O)O)cc21.Cl,0.496 ± 0.7,0.368 ± 0.047,0.922 ± 0.04,1.08 ± 0.18,0.755 ± 0.041,0.899 ± 0.041,0.935 ± 0.11,0.616 ± 0.29,0.566 ± 0.38,1.1 ± 0.024,0.7995 ± 0.0059
CON=C(C(=O)NC1C(=O)N2C(C(=O)[O-])=C(COC(N)=O)CSC12)c1ccco1.[Na+] (stereo not drawn),1.06 ± 0.11,0.47 ± 0.024,1.36 ± 0.18,1.12 ± 0.2,0.69 ± 0.18,1.12 ± 0.054,0.9 ± 0.019,0.117 ± 0.034,0.72 ± 0.49,1.02 ± 0.23,0.866 ± 0.088
NC[C@H]1OB(O)c2c(OCCCO)cccc21,0.84 ± 0.32,0.308 ± 0.43,0.887 ± 0.13,1.08 ± 0.082,0.8235 ± 0.0023,0.922 ± 0.11,0.991 ± 0.1,0.709 ± 0.16,0.564 ± 0.35,1.17 ± 0.024,0.871 ± 0.073
CN1CCN(c2c(F)cc3c(=O)c(C(=O)O)cn4c3c2OCN4C)CC1,0.115 ± 0.16,0.53713 ± 0.00022,0.908 ± 0.041,1.17 ± 0.21,0.86 ± 0.01,0.97 ± 0.023,0.958 ± 0.14,0.585 ± 0.19,0.624 ± 0.43,1.17 ± 0.022,0.816 ± 0.086
Cl.O=C(O)c1cn(-c2ccc(F)cc2)c2cc(N3CCNCC3)c(F)cc2c1=O,0.0194 ± 0.027,0.484 ± 0.099,1.18 ± 0.41,1.19 ± 0.31,0.688 ± 0.12,0.955 ± 0.031,0.73 ± 0.11,0.698 ± 0.044,0.595 ± 0.41,0.919 ± 0.24,0.228 ± 0.089
CCCCCCCCCCCCC[N+](C)(C)Cc1ccccc1,0.675 ± 0.95,0.0123 ± 0.0012,0.955 ± 0.043,1.04 ± 0.27,0.787 ± 0.099,0.0868 ± 0.0048,0.396 ± 0.0083,0.0305 ± 0.016,0.0614 ± 0.011,0.177 ± 0.064,0.919 ± 0.13
O=c1[nH]c(=O)n([C@@H]2C[C@@H](O)[C@@H](CO)O2)cc1F,1.07 ± 0.043,0.591 ± 0.15,0.947 ± 0.062,0.708 ± 0.44,0.873 ± 0.022,1.03 ± 0.065,0.967 ± 0.1,0.74 ± 0.18,0.604 ± 0.39,1.01 ± 0.22,0.834 ± 0.019
CON=C(C(=O)NC1C(=O)N2C(C(=O)[O-])=C(CSc3nc(=O)c([O-])nn3C)CSC12)c1csc(N)n1.O.O.O.[Na+].[Na+] (stereo not drawn),0.7 ± 0.45,0.48 ± 0.015,1.29 ± 0.4,1.13 ± 0.23,0.69 ± 0.18,0.996 ± 0.014,0.914 ± 0.065,0.124 ± 0.03,0.583 ± 0.4,0.955 ± 0.21,0.843 ± 0.073
C=C1c2cccc(O)c2C(=O)C2=C(O)C3(O)C(=O)C(C(N)=O)=C(O)C(N(C)C)C3C(O)C12.Cl (stereo not drawn),0.0714 ± 0.1,0.143 ± 0.031,0.963 ± 0.19,0.187 ± 0.022,0.399 ± 0.077,1 ± 0.011,0.376 ± 0.018,0.0701 ± 0.026,0.62 ± 0.43,0.937 ± 0.28,0.052 ± 0.025
COc1c(N2CC3CCCNC3C2)c(F)cc2c(=O)c(C(=O)O)cn(C3CC3)c12.Cl (stereo not drawn),0.0344 ± 0.049,0.559 ± 0.16,1.22 ± 0.1,1.13 ± 0.18,0.682 ± 0.17,0.986 ± 0.039,0.825 ± 0.096,0.795 ± 0.041,0.597 ± 0.41,0.94 ± 0.19,0.868 ± 0.083
CC1(C)SC2C(N3C(=O)C(c4ccccc4)NC3(C)C)C(=O)N2C1C(=O)[O-].[K+] (stereo not drawn),1.14 ± 0.073,0.458 ± 0.13,1.67 ± 0.9,1.36 ± 0.37,0.776 ± 0.26,0.948 ± 0.043,1.13 ± 0.1,0.219 ± 0.028,0.563 ± 0.37,0.945 ± 0.14,0.90251 ± 0.00052
CON=C(C(=O)N[C@@H]1C(=O)N2C(C(=O)O)=C(CSc3nc(=O)c(O)nn3C)CS[C@H]12)c1csc(N)n1,0.722 ± 0.42,0.448 ± 0.015,0.961 ± 0.042,1.05 ± 0.24,0.8 ± 0.022,0.861 ± 0.055,0.984 ± 0.11,0.0646 ± 0.0061,0.568 ± 0.39,0.955 ± 0.25,0.524 ± 0.35
